Source: PubChem (National Center for Advancing Translational Sciences (NCATS))
Shown are actives, neighbours in structure and some others; about 7.9% of the full set was active somewhere.
SW480 rerep: DNA re-replication induction in SW480 cells. SW480 DNA re-replication, Hoechst DNA content imaging, 48 h. Potency, µM (series often up to 46.1 µM), without a hit: at the top dose re-replication activation, usual class: activators. hit rate 1.8% among 340,000; note: % of control where 0% means no effect; nearly all actives have a fitted effect of over 55% in size
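SW480 cells exposed to compounds for 48 hr at 37 C, 5% CO2, then Hoechst-stained 40 min. Nuclear DNA content imaged by fluorescence scanning (405 nm excitation, 500-530 nm emission); re-replication scored as increased high-intensity nuclei.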
HT1080-NT tox: kills 2HG-producing HT-1080-NT fibrosarcoma cells. hit rate 1.6% among 360,000. HT-1080-NT fibrosarcoma viability, CellTiter-Glo ATP luminescence, 48 h. Potency, µM (titrated, usually from 46.1 µM), without a hit: top-dose activity, negative = less viability, most hits filed as cytotoxic. AID 686970;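 note: NT is the 2HG producing partner of a matched IDH1 knockdown line; 0% = DMSO-treated cells and -100% = media-only wells without cells; nearly all actives have a fitted effect of over 55% in size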
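Read-out is CellTiter-Glo luminescence after 10 minutes at room temperature, following 48 hours' compound treatment of HT-1080-NT cells (750 cells/well, RPMI, 5% FBS, 37 degrees C).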
KB-V1 MDR tox: kills drug-selected multidrug resistant KB-V1 cells | KB-V1 MDR cells viability, CellTiter-Glo, 72 h | Potency, µM (series often up to 46.1 µM), actives largely listed as cytotoxic | hit rate 3.4% among 400,000 | AID 1347076; note: % is set by controls: 0 for no effect and ±100 for the full control effect; nearly all actives have a fitted effect of over 60% in size
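Cells of the MDR subline KB-V1 are plated, dosed with compound at multiple concentrations, and incubated 72 h at 37 degrees C; CellTiter-Glo is then added and luminescence read after 10 min.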
HT1080 IDH1KD tx: kills HT-1080 cells with IDH1 knockdown; HT-1080 IDH1 knockdown viability, ATP luminescence, 48 h; AID 686971; hit rate 2% among 360,000; Potency, µM (top dose mostly 46.1 µM), for inactives: top-dose activity, negative = toxicity, usual class: cytotoxic;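 note: 0% = DMSO wells and -100% = cell-free medium wells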
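CellTiter-Glo luminescence after 48 h compound exposure at 37 degrees C of IDH1-knockdown HT-1080 cells in 5% FBS RPMI. %Activity scaled between DMSO wells and cell-free media wells, with curves fitted and assigned curve classes.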
MCF10A rerep: induces DNA re-replication in MCF 10a normal breast cells. MCF 10A DNA re-replication, Hoechst nuclear intensity, 48 h. Potency, µM (highest dose often 46.1 µM), without a hit: top-dose activity, positive = re-replication, most hits filed as activators. hit rate 2.9% among 350,000. AID 624296; note: % of control where 0% means no effect; nearly all actives have a fitted effect of over 50% in size
KB-3-1 cytotox: KB-3-1 parental cell cytotoxicity; KB-3-1 viability, CellTiter-Glo ATP luminescence, 72 h; Potency, µM (titrated, usually from 46.1 µM), most hits filed as cytotoxic; hit rate 1.4% among 400,000; AID 1347075; note: % is set by controls: 0 for no effect and ±100 for the full control effect; nearly all actives have a fitted effect of over 60% in size
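Cells are dispensed, compounds pinned in, plates held at 37 °C for 72 h, then CellTiter-Glo is added and luminescence read after 10 minutes. Cell line: parental KB-3-1 in phenol-red-free DMEM, 10% FBS.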
* hit, by the source's call; i = inactive; ? = inconclusive; / = not tested or not shown; ! = not active in a repeat; [ ] = another dose, or the depositor's remark. Calls come from the whole dose curve; as a rule, active = well fitted curve in the direction sought with a large enough effect; inconclusive = small, poorly fitted or top-dose-only effect, or another doubt; inactive = no such curve, though single readings can be large; an effect the other way counts as inactive or inconclusive. Potency is the fitted concentration of half-maximal effect.

SMILES	SW480 rerep	HT1080-NT tox	KB-V1 MDR tox	HT1080 IDH1KD tx	MCF10A rerep	KB-3-1 cytotox
COc1ccc(OC)c(NC(=O)CSC2=Nc3ccccc3C3=NC(CCC(=O)NCc4ccco4)C(=O)N23)c1 (stereo not given)	/	/	i	/	/	i
COc1ccc(Nc2nc(-c3ccc(OC)cc3)cs2)cc1	-2.2%	-11.4%	?	-2.9%	-6.9%	i
CCCC1S/C(=N/N=C/c2ccc(OC)cc2)N(Cc2ccc(OC)cc2)C1=O (stereo not given)	-1.0%	-4.2%	16.4µM*	-1.6%	10.9%	i
CCOC(=O)c1c(CSc2ccccc2)oc2ccc(O)cc12	0.3%	-19.3%	i	-14.7%	18.4µM*	i
CCOc1ccc(-c2cc(NC(=O)Nc3cccc(C(C)=O)c3)c(C(=O)OC)s2)cc1	/	/	i	/	/	i
O=c1[nH]c(SCc2c(F)cccc2Cl)nc2c1CCCC2	/	/	i	/	/	i
COc1ccc(-n2nnc(-c3nsc(NC(=O)c4cccs4)n3)c2C)cc1OC	/	/	i	/	/	i
Cc1ccc(NC(=O)CCCSc2nc3ccccc3[nH]2)cc1	-1.9%	-3.3%	?	-2.6%	18.5%	i
CC(=O)N1CCc2cc(S(=O)(=O)NCCC(=O)N3CCN(Cc4ccccc4)CC3)ccc21	2.5%	-24.5%	16.4µM*	-4.6%	25.9%	?
O=C(N/N=C/c1c[nH]c2ccccc12)c1ccc2c(c1)OCCO2	?	?	?	20.6µM*	16.4µM*	i
OC(CCN1CCCCC1)(c1ccccc1)c1ccccc1	-10.3%	3.2%	i	6.3%	2.0%	i
N#Cc1nc(-c2ccc(Cl)cc2)oc1NCc1ccco1	-5.2%	-5.5%	i	-14.6%	14.6µM*	i
Cc1cccc(-c2nc3nc(C)cc(NCc4ccccc4Cl)n3n2)c1	/	/	?	/	/	i
CCCCc1ccc(NC(=S)Nc2ccc(Nc3ccc(OC)cc3)cc2)cc1	?	-8.3%	16.4µM*	?	20.6µM*	?
Cc1onc(-c2ccccc2Cl)c1C(=O)N1CCC(Cc2ccccc2)CC1	-12.9%	-11.3%	i	18.4µM*	?	?
COCCN1C(=O)C(C(=O)OC)CC2=C1CC(C)(C)CC2=O (stereo not given)	-10.2%	0.5%	i	0.6%	-1.7%	i
CC(C)(C)S(=O)N1Cc2cc(C(=O)NCC(F)(F)F)nc(-c3cccc(-c4cccc(F)c4)c3)c2[C@@H]1CCO (stereo not given in full)	/	?	?	20.6µM*	/	?
Cc1ccc(-c2csc3ncnc(NCCN4CCOCC4)c23)cc1	17.1%	-27.7%	i	-20.5%	?	i
N#C/C(=C(/O)CCl)c1nc(-c2ccccc2)cs1	?	-27.7%	?	-29.8%	?	?
CC1(C(=O)NCc2cccc3ccccc23)CCN1CCc1ccccc1 (stereo not given)	/	?	i	?	/	i
Cc1nc(Nc2ccc(Cl)c(Cl)c2)sc1C(=O)Nc1ccccc1	27.7%	?	i	-23.3%	23.1µM*	?
CCn1cc[n+](C)c1P(c1ccccc1)c1ccccc1	-1.5%	-17.8%	i	-23.0%	-0.8%	7.31µM*
CC(C)C[C@@H]1CC2=C(C(=O)OC(C)(C)O2)[C@H](CCc2ccccc2)O1	/	-24.3%	?	0.5%	/	i
CCc1ccc(NC(=O)CSc2nc3ncc(Br)cc3[nH]2)cc1	-5.8%	12.8%	i	3.0%	11.6µM*	i
CC(C)(C)NC(=O)C(c1ccc(-c2ccccc2)cc1)N(C[C@H]1CC[C@@H]([C@@H]2CC[C@H](CO)O2)O1)C(=O)c1ccc(-c2ccccc2)cc1 (stereo not given in full)	-15.8%[9.22 µM]	-21.2%	?	?	-16.6%	?
CC1CCc2c(sc(NC(=O)CSc3nnc(-c4ccccc4)o3)c2C#N)C1 (stereo not given)	-82.3%	2.2%	?	4.9%	14.8%	i
COc1ccc(CCNC(=O)Nc2nc(C(N)C3CCCCC3)cs2)cc1OC (stereo not given)	/	?	i	?	/	?
COc1ccc(CSc2ccc(-c3nc4ccccn4c3NCc3ccccc3)cc2OC)cc1	?	-25.1%	?	-1.8%	23.1µM*	?
COc1cc(NC(=O)N2CCN(c3cc(-c4noc(C)n4)ccc3C)CC2)cc(OC)c1OC	/	/	i	/	/	i
COc1ccccc1N1CCN(C(=O)c2cc(S(=O)(=O)N3CCC(C)CC3)cn2C)CC1	/	/	i	/	/	i
